± gives the standard deviation.
How the values were obtained:
[1] = test system: MILI (PIWIL2) piRISC loaded with piRNA #1 (26 nt); experiment: pre-steady-state target cleavage rate (min^-1); guide: piRNA #1 5'p-UGAGGUAGUAGGUUGUAUAGUAUCCA; higher = faster piRNA-guided slicing of the target; details: auxiliary factor: 500 nM mouse GTSF1
In short: (§1)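 Cleave-'n-Seq reactions paired 0.1 nM transcribed, DNA-blocked target RNA library with 1 nM active affinity-purified piRISC holding one synthetic guide, plus or minus 500 nM GTSF1 partner protein, in HEPES–potassium acetate buffer at 33 °C for 0–8 or 0–960 min. After sequencing of uncleaved targets and normalisation to depth and weakly complementary targets, the pre-steady-state cleavage rate was taken from a burst-and-steady-state fit. Three trials were pooled, and k3 was capped at 0.0001 min^-1.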

[2] = test system: EfPiwi piRISC loaded with piRNA #1 (26 nt); experiment: pre-steady-state target cleavage rate (min^-1); auxiliary factor: 500 nM Ephydatia muelleri Gtsf1; guide: piRNA #1 5'p-UGAGGUAGUAGGUUGUAUAGUAUCCA; MIWI and MILI are mouse PIWI proteins and EfPiwi is from a freshwater sponge; tags in brackets are library labels; higher = faster piRNA-guided slicing of the target
In short: as §1

| Sequence | pre-steady-state target cleavage rate [1] | pre-steady-state target cleavage rate [2] |
| --- | --- | --- |
| GGAGACCAUACUUUACAACCUACUUCCUCA | 0.0695 ± 0.018 | 0.00404 ± 0.0039 |
| GGAGACCAUACUAUGCAACCUACUACCUCA | 0.174 ± 0.019 | 0.0164 ± 0.0068 |
| GGAGAGGAUACUACUACAACCUACUACCUCA | 0.15 ± 0.016 | 0.00619 ± 0.0042 |
| GGAGACCUAUGAAGUACAACCUACUACCUCA | 0.00594 ± 0.0028 | 0.00479 ± 0.0035 |
| GGAGACGAUAGUAUACAACCUACAACCUCA | 0.106 ± 0.011 | 0.00195 ± 0.0018 |
| GGAGACCUUACUAUACAACCUACAACCUCA | 0.126 ± 0.016 | 0.00341 ± 0.0024 |
| GGAGACCAUACUAUACAACCUACUACUUCA | 0.189 ± 0.019 | 0.00607 ± 0.0024 |
| GGAGACCUAACUAUACAACCUACUACCCCA | 0.195 ± 0.058 | 0.00474 ± 0.0039 |
| GGAGACCAUACUAUACCAACCUACUACCUCA | 0.0299 ± 0.0075 | 0.00761 ± 0.0031 |
| GGAGACCUAUCUAUACAACCUACUGCCUCA | 0.0855 ± 0.013 | 0.00997 ± 0.0044 |
| GGAGACGAUACUAUACAACCUACUAUCUCA | 0.149 ± 0.014 | 0.00856 ± 0.0034 |
| GGAGACCAUACUAUACAAACCUACUACCUCA | 0.0045 ± 0.003 | 0.00703 ± 0.0028 |
| GGAGUGGAUACUUUACAACCUUCUACCUCA | 0.0065 ± 0.0017 | 0.00301 ± 0.0026 |
| GGAGAGGAUACAAUACUACCUACUACCUCA | 0.154 ± 0.013 | 0.00424 ± 0.0028 |
| GGAGUGGAUACUACACAACCUACUACCUCA | 0.175 ± 0.011 | 0.082 ± 0.029 |
| GGAGACCAUACUAUACAAGGUACUACCUCA | 0.0713 ± 0.0087 | 0.00335 ± 0.0029 |
| GGAGACCUAACUAUUACAACCUACUACCUCA | 0.099 ± 0.023 | 0.0205 ± 0.0091 |

| Sequence | pre-steady-state target cleavage rate [1] | pre-steady-state target cleavage rate [2] |
| --- | --- | --- |
| GGAGACCUCACUAUACAACCUACUACCUCA | 0.252 ± 0.029 | 0.0184 ± 0.0086 |
| GGAGACCUAACUAUACAACCUACUUCCUGA | 0.0081 ± 0.0069 | 0.00376 ± 0.0037 |
| GGAGUGGAUACUAUACAACUUACUACCUCA | 0.0246 ± 0.0024 | 0.01 ± 0.0049 |
| GGAGAGGAUACCAUACAACCUACUACCUCA | 0.167 ± 0.021 | 0.0957 ± 0.032 |
| GGAGUGGAUAGUAUACAUCCUACUACCUCA | 0.189 ± 0.017 | 0.00444 ± 0.0024 |
| GGAGAGCAUACUAUACAACCUAGUACCUCA | 0.0618 ± 0.013 | 0.00276 ± 0.0014 |
| GGAGAGGAUUCUAUACAAGCUACUACCUCA | 0.15 ± 0.01 | 0.00384 ± 0.0028 |
| GGAGACGAUUCUAUACAACCUACAACCUCA | 0.164 ± 0.013 | 0.00277 ± 0.0012 |
| GGAGAGGAUAGUAUACAACCUACAACCUCA | 0.037 ± 0.0093 | 0.00249 ± 0.0021 |
| GGAGACCUUUCUAUACAUCCUACUACCUCA | 0.158 ± 0.013 | 0.00708 ± 0.0041 |
| GGAGACGAUACUAUACAACCUACUACCUCCA | 0.214 ± 0.014 | 0.02 ± 0.0073 |
| GGAGACCUUACUAUACAACCUACUUCCUCA | 0.0805 ± 0.016 | 0.0038 ± 0.0028 |
| GGAGUGGAUACUAUAGAACCUACUACCUGA | 0.0453 ± 0.0088 | 0.00222 ± 0.0011 |
| GGAGAGGCUACUAUACAACCUACUACCUCA | 0.182 ± 0.017 | 0.0629 ± 0.022 |
| GGAGACCUAACUAAUACAACCUACUACCUCA | 0.103 ± 0.025 | 0.0103 ± 0.0044 |
| GGAGACCUAACUAUACAACCUACUACCUGCA | 0.149 ± 0.034 | 0.0711 ± 0.039 |
